The record followed here is PubChem BioAssay (NCATS).

The structures appear in SMILES notation. Where “and” joins values, the source holds several entries; their conditions need not be identical. Equal entries are not always repeated. Inconclusive results are not listed. Calls of active or inactive are those of the source. Unless noted, calls come from the whole dose curve; as a rule, active = well fitted curve in the direction sought with a large enough effect; inconclusive = small, poorly fitted or top-dose-only effect, or another doubt; inactive = no such curve, though single readings can be large; an effect the other way counts as inactive or inconclusive.

For assay [1], the target named is Glucocorticoid receptor (Homo sapiens) (UniProt P04150). As to the kind of experiment: GR-GFP Redistribution (AID 450;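 active = compounds whose dose series gives a full or clear partial fitted curve of increased nuclear translocation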; note: potency is the fitted concentration of half-maximal effect). The note with it: U2OS GR-GFP nuclear translocation, laser cytometry, 2 h.
Sequence of Glucocorticoid receptor (Homo sapiens) (P04150 whole entry, looked up): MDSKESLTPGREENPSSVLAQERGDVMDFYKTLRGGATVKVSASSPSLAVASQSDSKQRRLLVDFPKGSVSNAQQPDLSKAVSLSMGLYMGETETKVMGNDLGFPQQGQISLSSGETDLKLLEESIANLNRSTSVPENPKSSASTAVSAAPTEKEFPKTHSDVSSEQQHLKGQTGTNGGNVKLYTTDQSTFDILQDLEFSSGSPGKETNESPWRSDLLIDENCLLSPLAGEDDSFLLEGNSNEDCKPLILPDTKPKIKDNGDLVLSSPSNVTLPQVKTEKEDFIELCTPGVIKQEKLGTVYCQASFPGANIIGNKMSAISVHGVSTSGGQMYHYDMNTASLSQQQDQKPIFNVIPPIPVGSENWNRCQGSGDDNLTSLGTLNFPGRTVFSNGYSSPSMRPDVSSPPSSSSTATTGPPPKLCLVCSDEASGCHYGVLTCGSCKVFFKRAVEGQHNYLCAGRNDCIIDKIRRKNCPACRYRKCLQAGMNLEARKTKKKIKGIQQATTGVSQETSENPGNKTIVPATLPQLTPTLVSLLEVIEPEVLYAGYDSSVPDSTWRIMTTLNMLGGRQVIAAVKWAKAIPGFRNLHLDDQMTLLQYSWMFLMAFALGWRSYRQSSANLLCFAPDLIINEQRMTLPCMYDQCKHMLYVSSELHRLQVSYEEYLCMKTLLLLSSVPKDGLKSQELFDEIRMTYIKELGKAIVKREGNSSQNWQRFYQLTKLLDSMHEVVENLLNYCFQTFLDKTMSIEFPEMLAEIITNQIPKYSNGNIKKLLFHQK
Assay [2] shares this target. Put plainly: GR-EFC Redistribution (AID 451; calls by dose curve; note: potency is the fitted concentration of half-maximal effect). Conditions: CHO-K1 GR-EFC translocation, beta-gal luminescence, 2 h. Put shortly:
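CHO-K1 cells stably expressing nuclear-localized β-gal enzyme acceptor and GR fused C-terminally to the enzyme donor fragment; ligand-driven nuclear translocation restores β-gal by complementation. Compounds titrated up to 46 uM final, 2 h at 37 °C; luminescence read.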

The target in assay [3] is Mitogen-activated protein kinase 10 (Mus musculus) (UniProt Q61831). As to the kind of experiment: JNK3 AlphaScreen Assay (AID 530; active = well fitted curve in either direction with a large enough effect, not every such curve was filed as active;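 note: kinase came from lysate of stimulated human HepG2 cells; signal reports phosphorylation of biotinylated GST-cJun 1-79 at Ser73 with 10 µM ATP; % is set by controls: 0 for no effect and ±100 for the full control effect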). Put shortly: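 Inhibitors reduce antibody binding to phosphorylated biotin-cJun, lowering AlphaScreen luminescence. Lysates from HepG2 cells pre-activated by IL-1beta plus TNF-alpha supplied JNK3; compounds were titrated.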
Assay [4] can be described thus: qHTS Assay for Lipid Storage Modulators (AID 1519; calls by dose curve; for activity change, negative = inhibition: % is set by controls: 0 for no effect and ±100 for the full control effect). Conditions: Drosophila S3 cells, BODIPY lipid droplet/cell ratio, laser cytometry, cells loaded with oleic acid; for activity change, negative = inhibition: at 57.5 µM (top of the series). The essentials:
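Cells seeded at 5,000 per well were treated with compounds over a concentration series and loaded with oleic acid (400 uM, as added). Lipid droplet fluorescence (488 nm excitation, 500-530 nm channel) was read by laser-scanning cytometry and normalized to 20 uM Triacsin C.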
On the technique in general: qHTS replaces the single test concentration by a dilution series.

Assay [5] addresses DNA dC->dU-editing enzyme APOBEC-3G (Homo sapiens) (UniProt Q9HC16). Put plainly: qHTS for inhibitors of Vif-A3G interactions: Validation (AID 588379). Note: 0% is about no effect. Put shortly:
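HeLa cells stably expressing Vif and A3G-eYFP, 700 cells/well, incubated overnight at 37 deg C, then exposed to compound overnight at 37 deg C. Inhibition of Vif-mediated degradation read as increased yellow fluorescence (Ex 488/Em 500-530) by laser-scanning cytometry.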

For assay [6], the system named is Zika virus NS2B-NS3 protease. Put plainly: Primary screen GU AMC qHTS for Zika virus inhibitors (AID 1347154).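 For activity change, negative = inhibition: 0% = no-inhibitor control and -100% = no-enzyme control.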 Note: nearly all actives have a fitted effect of over 70% in size. Note: potency is the fitted concentration of half-maximal effect. Put shortly:
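Unlinked Zika NS2B hydrophilic domain/NS3 protease domain noncovalent complex (25 nM final) in 10 mM Tris-HCl pH 8.0, 0.01% Tween 20, with AMC peptide substrate. Fluorescence (ex 340, em 450 nm) change over 15 min, room temperature; percent inhibition fitted to 4-parameter Hill equation.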

Assay [7] in a line: Primary qHTS for small molecule stabilizers of the endoplasmic reticulum resident proteome: Secreted ER Calcium Modulated Protein (SERCaMP) assay (AID 1508630). Note: % is set by controls: 0 for no effect and ±100 for the full control effect. Put shortly:
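GLuc-SERCaMP-expressing SH-SY5Y cells, pretreated 16 h with compound, are challenged with thapsigargin to empty ER calcium stores; after 4 h, coelenterazine is added directly to the medium and luminescence is imaged.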

Assay [8] deals with 3',5'-cyclic-AMP phosphodiesterase 4B (Homo sapiens) (UniProt Q07343). Put plainly: qHTS Assay for Inhibitors of PDE-IV (AID 607; active = well fitted activation curve with a large enough effect in the main read-out, with a control signal flat, not every such curve was filed as active; note: % of control where 0% means no effect). Put shortly:
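HEK293 ACTOne cells with CNG channel (1000/well), endogenous PDE4; membrane potential dye, compounds up to 22.9 uM final. Fluorescence Ex 535/Em 590; RO 20-1724 (100 uM final) as reference.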

In assay [9] the target is Cytochrome P450 3A4 (Homo sapiens) (UniProt P08684). Put plainly: qHTS Assay for Activators of Cytochrome P450 3A4 (AID 885). Note: nearly all actives have a fitted effect of over 65% in size. The essentials: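 Human CYP3A4 (20 nM) with Luciferin-PPXE at 25 uM (its KM) in 200 mM KPO4; 10 min compound preincubation, then NADPH regeneration and 60 min reaction at RT. Luciferin read by luminescence; normalized to 57 uM ketoconazole full inhibition.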
Sequence of Cytochrome P450 3A4 (Homo sapiens) (P08684 whole entry, looked up): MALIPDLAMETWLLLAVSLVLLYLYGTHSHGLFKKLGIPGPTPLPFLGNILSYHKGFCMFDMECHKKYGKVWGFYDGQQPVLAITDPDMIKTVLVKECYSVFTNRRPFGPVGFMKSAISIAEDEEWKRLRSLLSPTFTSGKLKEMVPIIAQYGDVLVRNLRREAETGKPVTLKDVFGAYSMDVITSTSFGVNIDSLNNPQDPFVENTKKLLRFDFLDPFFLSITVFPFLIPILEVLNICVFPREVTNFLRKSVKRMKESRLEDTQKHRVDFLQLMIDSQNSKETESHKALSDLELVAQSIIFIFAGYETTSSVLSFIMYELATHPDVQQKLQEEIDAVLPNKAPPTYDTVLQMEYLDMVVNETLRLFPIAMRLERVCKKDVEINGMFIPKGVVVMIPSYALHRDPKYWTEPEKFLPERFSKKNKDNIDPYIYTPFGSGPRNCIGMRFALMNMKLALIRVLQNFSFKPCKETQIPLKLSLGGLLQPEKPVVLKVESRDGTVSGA

In assay [10] the target is Ubiquitin carboxyl-terminal hydrolase 1 (Homo sapiens) (UniProt O94782). Put plainly: Inhibitors of USP1/UAF1: Pilot qHTS (AID 504865).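 Note: rhodamine fluorescence freed from ubiquitin-rhodamine substrate followed over time; top concentration of the series differs between compounds; % is set by controls: 0 for no effect and ±100 for the full control effect; nearly all actives have a fitted effect of over 35% in size.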 Put shortly: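 1nM USP1/UAF1 + cpd, 15 min RT; start w/ Ub-Rho 150nM final; kinetic FL 480/540 nm, 6 reads q60 s. Buffer 50mM HEPES pH 7.8, 0.5mM EDTA, 1mM TCEP, 0.01% Tween-20, 0.1 mg/ml BSA.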
Sequence of Ubiquitin carboxyl-terminal hydrolase 1 (Homo sapiens) (O94782 whole entry, looked up): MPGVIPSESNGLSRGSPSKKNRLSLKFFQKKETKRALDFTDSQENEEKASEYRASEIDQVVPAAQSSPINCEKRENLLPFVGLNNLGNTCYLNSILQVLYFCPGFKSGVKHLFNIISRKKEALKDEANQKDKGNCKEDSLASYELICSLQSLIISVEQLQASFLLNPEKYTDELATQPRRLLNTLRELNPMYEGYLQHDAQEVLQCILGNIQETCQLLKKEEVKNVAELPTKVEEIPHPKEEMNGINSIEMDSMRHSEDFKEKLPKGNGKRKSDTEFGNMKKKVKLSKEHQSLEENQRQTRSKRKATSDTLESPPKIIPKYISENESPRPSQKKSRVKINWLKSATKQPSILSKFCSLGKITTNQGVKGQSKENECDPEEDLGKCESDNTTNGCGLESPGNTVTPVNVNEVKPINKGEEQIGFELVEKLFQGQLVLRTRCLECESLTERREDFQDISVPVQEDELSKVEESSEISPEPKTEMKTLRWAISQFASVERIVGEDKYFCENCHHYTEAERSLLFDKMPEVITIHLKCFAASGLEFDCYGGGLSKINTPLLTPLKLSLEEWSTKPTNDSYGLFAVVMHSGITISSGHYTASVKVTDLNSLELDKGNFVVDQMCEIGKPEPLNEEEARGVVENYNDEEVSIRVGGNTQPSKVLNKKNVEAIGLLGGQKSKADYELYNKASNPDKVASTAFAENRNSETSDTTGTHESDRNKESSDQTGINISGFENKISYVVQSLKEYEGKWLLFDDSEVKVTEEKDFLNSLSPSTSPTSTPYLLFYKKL
Assay [11] addresses Cytochrome P450 2C19 (Homo sapiens) (UniProt P33261). As to the kind of experiment: qHTS Assay for Inhibitors and Substrates of Cytochrome P450 2C19 (AID 899). Note: potency is the fitted concentration of half-maximal effect; nearly all actives have a fitted effect of over 60% in size. Put shortly:
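Human CYP2C19 (5nM) with Luciferin-H EGE at 10uM (its KM) in 50mM KPO4 was preincubated with compound for 10 min at 37C. NADPH regeneration started a 60 min 37C reaction. Luciferin was read by luminescence, normalized to 57uM ketoconazole.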

Assay [12] has as its target Cytochrome P450 1A2 (Homo sapiens) (UniProt P05177). Put plainly: p450-cyp1a2 (AID 410; calls by dose curve; note: potency is the fitted concentration of half-maximal effect;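 for activity change, negative = inhibition: -100% = full effect of reference inhibitor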). Put shortly: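 Luminescent readout of luciferin formed from Luciferin-ME by human CYP1A2; data normalized against complete inhibition by 57 uM furafylline. Enzyme 20nM, substrate 100uM at Km, 100mM KPO4 buffer, 60 min reaction at room temperature.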
[13] abbreviates: measured here: cell count channel max response.
The mark [14] stands for this setting: measured here: lipid channel max response.

Sequence of DNA dC->dU-editing enzyme APOBEC-3G (Homo sapiens) (Q9HC16 whole entry, looked up): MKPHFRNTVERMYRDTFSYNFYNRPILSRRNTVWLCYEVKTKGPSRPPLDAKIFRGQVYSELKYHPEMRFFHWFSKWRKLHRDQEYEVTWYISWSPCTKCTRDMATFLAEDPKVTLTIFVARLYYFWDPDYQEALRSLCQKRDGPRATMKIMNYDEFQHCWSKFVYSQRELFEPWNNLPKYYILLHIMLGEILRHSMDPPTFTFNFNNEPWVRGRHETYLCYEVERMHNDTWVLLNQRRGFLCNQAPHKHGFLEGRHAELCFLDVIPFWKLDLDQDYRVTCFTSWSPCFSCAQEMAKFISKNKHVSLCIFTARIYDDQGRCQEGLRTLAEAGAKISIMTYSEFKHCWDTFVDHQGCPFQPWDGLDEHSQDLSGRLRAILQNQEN
Sequence of 3',5'-cyclic-AMP phosphodiesterase 4B (Homo sapiens) (Q07343 whole entry, looked up): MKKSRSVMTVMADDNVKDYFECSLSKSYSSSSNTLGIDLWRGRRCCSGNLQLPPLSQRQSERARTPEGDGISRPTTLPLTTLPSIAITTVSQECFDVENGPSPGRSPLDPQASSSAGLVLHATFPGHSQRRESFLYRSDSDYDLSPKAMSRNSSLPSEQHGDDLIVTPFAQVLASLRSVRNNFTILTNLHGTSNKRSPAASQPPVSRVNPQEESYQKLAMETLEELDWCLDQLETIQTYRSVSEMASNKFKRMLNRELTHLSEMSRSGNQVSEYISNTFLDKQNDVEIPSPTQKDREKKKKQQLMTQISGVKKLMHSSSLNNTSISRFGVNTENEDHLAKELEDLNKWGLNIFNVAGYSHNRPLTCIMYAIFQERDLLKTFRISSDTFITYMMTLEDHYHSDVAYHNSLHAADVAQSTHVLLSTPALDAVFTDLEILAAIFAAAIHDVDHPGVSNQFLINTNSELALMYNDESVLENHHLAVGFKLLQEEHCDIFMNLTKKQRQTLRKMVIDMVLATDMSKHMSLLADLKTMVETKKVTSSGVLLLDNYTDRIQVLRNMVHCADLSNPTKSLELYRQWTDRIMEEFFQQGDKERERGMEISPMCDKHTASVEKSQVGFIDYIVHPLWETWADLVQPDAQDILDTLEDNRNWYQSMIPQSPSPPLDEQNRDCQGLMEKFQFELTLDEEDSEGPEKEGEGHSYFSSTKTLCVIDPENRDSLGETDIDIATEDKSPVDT
Sequence of Cytochrome P450 1A2 (Homo sapiens) (P05177 whole entry, looked up): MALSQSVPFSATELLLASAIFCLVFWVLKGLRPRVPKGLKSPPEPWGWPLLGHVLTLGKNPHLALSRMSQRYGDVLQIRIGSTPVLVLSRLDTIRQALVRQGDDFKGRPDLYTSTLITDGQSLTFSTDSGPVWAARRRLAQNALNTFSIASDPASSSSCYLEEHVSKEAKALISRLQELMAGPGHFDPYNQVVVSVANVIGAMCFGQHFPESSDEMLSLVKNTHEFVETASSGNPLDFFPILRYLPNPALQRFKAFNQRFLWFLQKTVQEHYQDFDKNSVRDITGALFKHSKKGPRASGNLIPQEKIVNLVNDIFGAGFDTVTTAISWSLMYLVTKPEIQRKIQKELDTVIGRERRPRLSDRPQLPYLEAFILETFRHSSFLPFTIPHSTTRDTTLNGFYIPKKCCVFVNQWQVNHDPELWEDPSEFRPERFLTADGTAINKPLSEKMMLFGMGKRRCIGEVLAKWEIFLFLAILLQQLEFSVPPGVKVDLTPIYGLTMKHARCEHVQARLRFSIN
Sequence of Cytochrome P450 2C19 (Homo sapiens) (P33261 whole entry, looked up): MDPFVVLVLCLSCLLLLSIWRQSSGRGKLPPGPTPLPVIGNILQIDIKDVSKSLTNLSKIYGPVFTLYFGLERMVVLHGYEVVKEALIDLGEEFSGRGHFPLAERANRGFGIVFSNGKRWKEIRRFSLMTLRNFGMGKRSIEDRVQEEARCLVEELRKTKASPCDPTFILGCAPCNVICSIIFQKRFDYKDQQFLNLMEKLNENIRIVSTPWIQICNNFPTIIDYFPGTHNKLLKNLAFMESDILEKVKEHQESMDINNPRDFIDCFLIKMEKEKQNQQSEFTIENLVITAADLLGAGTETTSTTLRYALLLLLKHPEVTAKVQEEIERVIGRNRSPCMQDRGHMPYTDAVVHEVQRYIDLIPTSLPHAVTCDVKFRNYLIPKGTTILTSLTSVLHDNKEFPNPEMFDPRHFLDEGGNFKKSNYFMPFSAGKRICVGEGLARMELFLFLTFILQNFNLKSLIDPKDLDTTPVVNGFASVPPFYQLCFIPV

`CCC(=O)O[C@H](CC(=O)O)C[N+](C)(C)C`: the Potency in assay [1] and in assay [2] was > 46 µM (inactive) throughout. In addition, the Potency result in [3], in assay [5], in [6] and in assay [7] was “inactive” each time. The activity change, negative = inhibition in [4] is 3.1% (inactive). The max response in assay [4] (setting [13]) is -8.23%; in assay [4] (setting [14]) it was -5.22%.
Regarding `C[C@H](NC[C@H](O)CP(=O)(O)CC1CCCCC1)c1ccc(Cl)c(Cl)c1`, the Potency in [1] and in assay [2] was > 46 µM (inactive) in each case. The Potency result in [3], in assay [8], in assay [9], in [10], in assay [5] and in assay [6] was “inactive” in each case. Also, the Potency entry in [7] is “inactive”. The activity change, negative = inhibition in assay [4] is 4.93% (inactive). Besides, the max response in assay [4] (setting [13]) came out at 9.04%; in [4] (setting [14]), 17.2%.
Turning to `CN(CCc1ccc(Cl)c(Cl)c1)CCN1CCCC1`, the Potency in [1] and in assay [2] was > 46 µM (inactive) each time. Further, the Potency entry in [3], in assay [5], in assay [6] and in [7] was “inactive” in each case. For the same molecule, the activity change, negative = inhibition in assay [4] was -5.91% (inactive). Moreover, the max response was determined as 22.4% in [4] (setting [13]) and 15.8% in assay [4] (setting [14]).
Regarding `c1ccc2oc(C3=NCCN3)cc2c1`, the Potency in [1] and in assay [2] was > 46 µM (inactive) each time. For the same molecule, the Potency result in assay [3], in assay [5], in [6] and in assay [7] was “inactive” each time. For the same molecule, the activity change, negative = inhibition in assay [4] is -5.14% (inactive). For the same molecule, the max response is -13.1% in assay [4] (setting [13]) and -18.7% in [4] (setting [14]).
With `CCCCCCCCCC(=O)O[C@H](CC(=O)O)C[N+](C)(C)C`, the Potency in assay [1] and in [2] was > 46 µM (inactive) throughout. Also, the Potency result in assay [3], in [10], in assay [5], in [6] and in assay [7] was “inactive” throughout. Also, the activity change, negative = inhibition in [4] is 3.92% (inactive). The max response is -0.114% in assay [4] (setting [13]) and -1.87% in [4] (setting [14]).
Take `NC1(C(=O)O)C[C@@H](C(=O)O)[C@H](C(=O)O)C1`: the results for the Potency in [1], in [2] and in [11] were > 46 µM (inactive), > 46 µM (inactive) and 7.94 µM (active), respectively. Moreover, the Potency entry in assay [3], in [8], in assay [10], in [5], in [6] and in [7] was “inactive” throughout. Further, the activity change, negative = inhibition in assay [4] is 7.04% (inactive) and 6.44% (inactive). The max response in assay [4] (setting [13]) is 8.99% and 4.7%; in assay [4] (setting [14]), 18.3% and 11.3%.
In the case of `NC(=O)C[C@H](NC(=O)Cc1ccc(O)cc1O)C(=O)O`, the Potency result in [12], in assay [8], in assay [5], in assay [6] and in [7] was “inactive” in each case. In addition, the Potency in assay [1] and in assay [2] was > 46 µM (inactive) throughout. Also, the activity change, negative = inhibition in assay [4] is -1.96% (inactive). Besides, the max response in assay [4] (setting [13]) is -23.7%; in assay [4] (setting [14]), -24%.
For the molecule `N[C@]1(C(=O)O)CCc2cc(P(=O)(O)O)ccc21`, the Potency in assay [1] and in [2] was > 46 µM (inactive) throughout. Further, the Potency result in assay [3], in assay [8], in [10], in assay [5], in assay [6] and in assay [7] was “inactive” in each case. Moreover, the activity change, negative = inhibition in assay [4] was -2.38% (inactive). Further, the max response in assay [4] (setting [13]) was -7.84%; in [4] (setting [14]), -8.48%.
On to `COc1ccccc1N1CCN(CCCCN2C(=O)CCC2=O)CC1`, for which the Potency in assay [1] and in [2] was > 46 µM (inactive) throughout. Also, the Potency entry in assay [3], in assay [8], in assay [10], in assay [5], in assay [6] and in assay [7] was “inactive” in each case. The activity change, negative = inhibition in assay [4] was -4.36% (inactive). For the same molecule, the max response in [4] (setting [13]) is -1.96%; in assay [4] (setting [14]), -4.4%.
For `O=C(O)c1c2ccccc2cc2ccccc12`, the Potency was 0.2 µM (active) in assay [12] and 26.7 µM (active) in assay [6]. Further, the Potency result in assay [3], in assay [5] and in assay [7] was “inactive” in each case. Besides, the activity change, negative = inhibition in assay [4] is 8.27% (inactive). Further, the values for the max response in [4] (setting [13]) and in [4] (setting [14]) were 24.6% and 34.2%, respectively.
Take `Cc1ncc2c(c1O)COP(=O)(O)OC2`: the Potency in assay [1] and in assay [2] was > 46 µM (inactive) throughout. Further, the Potency entry in assay [3], in assay [8], in [10], in [5], in assay [6] and in assay [7] was “inactive” in each case. The activity change, negative = inhibition in [4] was 0.354% (inactive). Moreover, the max response in [4] (setting [13]) is -3.73%; in assay [4] (setting [14]), -4.32%.
As for `OC[C@@H]1O[C@@H](n2cnc3c(N[C@H]4CCC[C@@H]4O)ncnc32)[C@H](O)[C@H]1O`, the Potency in assay [1] and in assay [2] was > 46 µM (inactive) throughout. Further, the Potency entry in [3], in assay [8], in [10], in [5], in assay [6] and in assay [7] was “inactive” in each case. Also, the activity change, negative = inhibition in assay [4] is 3.72% (inactive). The max response in assay [4] (setting [13]) is -18.9%; in assay [4] (setting [14]), -17.5%.
Take `Cc1o[nH]c(=O)c1CC[C@H](N)C(=O)O`: the Potency in assay [1] and in assay [2] was > 46 µM (inactive) each time. The Potency result in assay [3], in assay [8], in [10], in assay [5], in [6] and in assay [7] was “inactive” in each case. Moreover, the activity change, negative = inhibition in assay [4] is 4.78% (inactive). The max response in assay [4] (setting [13]) was -7.36%; in assay [4] (setting [14]), -2.41%.
